Results reported in the supplement of paper PMC6555819.

How the values were obtained:
Test in all cases: PBM binding z-score (relative to random genomic background probes); higher = stronger binding; sequences stand for … in GC…GCGATTGACAGCGTAGAATGAAGG
[1] = system: RARb homodimer (NR concentration 270 nM)
Summary of the method: (§1)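 Custom Agilent 4×180K protein-binding microarrays carried double-stranded probes. Their 34-nt variable regions held direct-repeat seeds, single-nucleotide variants, half-site ablations and random human genomic background sequences. Arrays were incubated 1 h with ligand-free nuclear receptor dimers in PBS pH 7.4, 2% milk, 0.02% Triton X-100, 1 mM DTT, 0.2 mg/mL BSA and 0.4 mg/ml salmon testes DNA. Antibodies against each partner (one per run) detected binding, and scanned fluorescence was regression-normalized. Binding z-scores use random background probes as reference.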

[2] = system: RARg:RXRa (NR concentration 270 nM, RXRa partner concentration 90 nM)
Summary of the method: as §1

[3] = system: RARg homodimer (NR concentration 270 nM)
Summary of the method: as §1

[4] = system: RXRa DBDmut IVT, anti-RXR (DBD mutation: RXRa K156A/R161A, NR concentration 90 nM)
Summary of the method: as §1

[5] = system: RXRa homodimer (NR concentration 180 nM)
Summary of the method: as §1

[6] = system: THRa:RXRa (NR concentration 90 nM, RXRa partner concentration 90 nM)
Summary of the method: as §1

[7] = system: THRa homodimer (NR concentration 90 nM)
Summary of the method: as §1

[8] = system: VDR homodimer (NR concentration 270 nM)
Summary of the method: as §1

For GCGACTGCGGCATCAGCAGGTTACCATAACTTAA, the PBM binding z-score [1] was 0.0981, the PBM binding z-score [2] was -0.378 and the PBM binding z-score [3] was -0.604. For the same sequence, the PBM binding z-score [4] was -0.332, the PBM binding z-score [5] was 0.0443 and the PBM binding z-score [6] was 0.0329. The PBM binding z-score [7] was 0.0125 and the PBM binding z-score [8] was -0.566.

With ACTAGCAAGCCAAGTTTGGGTCACTCAAACAAAG the PBM binding z-score [1] was 1.51, the PBM binding z-score [2] was 0.717 and the PBM binding z-score [3] was 0.562. It also gave a PBM binding z-score [4] of -0.45, a PBM binding z-score [5] of 0.557 and a PBM binding z-score [6] of 2.09. For the same sequence, the PBM binding z-score [7] was 0.807 and the PBM binding z-score [8] was -0.115.

TAACCTAGGTCATTGGGCCAGTATAGTACGCATC gave a PBM binding z-score [1] of 3.46, a PBM binding z-score [2] of 4.58 and a PBM binding z-score [3] of 4.75. The PBM binding z-score [4] was 2.44, the PBM binding z-score [5] was 3.95 and the PBM binding z-score [6] was 3.19. It also gave a PBM binding z-score [7] of 1.52 and a PBM binding z-score [8] of 2.14.

Work on CAAATTAGGTCAAGAGGTCAAAGTCCGCTTCCCG yielded a PBM binding z-score [1] of 5.68, a PBM binding z-score [2] of 8.43 and a PBM binding z-score [3] of 7.88. For the same sequence, the PBM binding z-score [4] was 3.08, the PBM binding z-score [5] was 8.85 and the PBM binding z-score [6] was 4.42. For the same sequence, the PBM binding z-score [7] was 2.88 and the PBM binding z-score [8] was 5.32.

TAGGCTAGGTCATTGGGCCAGTATAGTACGCATC was tested, and the PBM binding z-score [1] was 2.94, the PBM binding z-score [2] was 3.67 and the PBM binding z-score [3] was 4.61. The PBM binding z-score [4] was 1.54, the PBM binding z-score [5] was 2.5 and the PBM binding z-score [6] was 2.54. For the same sequence, the PBM binding z-score [7] was 0.641 and the PBM binding z-score [8] was 1.09.

GATACAGTGTCAGCTAGAGGCCAGAGTATGGAAA was tested, and the PBM binding z-score [1] was 1.01, the PBM binding z-score [2] was 2.09 and the PBM binding z-score [3] was 0.824. For the same sequence, the PBM binding z-score [4] was -0.492, the PBM binding z-score [5] was 0.242 and the PBM binding z-score [6] was 0.131. It also gave a PBM binding z-score [7] of -0.254 and a PBM binding z-score [8] of -0.198.

In the case of TCATATCGGTAAATGCTAGGTGAAAGTCCGATCT, the PBM binding z-score [1] is reported as 0.513, the PBM binding z-score [2] is reported as -0.0615 and the PBM binding z-score [3] is reported as 0.173. It also gave a PBM binding z-score [4] of 1.14, a PBM binding z-score [5] of 0.375 and a PBM binding z-score [6] of 0.889. It also gave a PBM binding z-score [7] of 0.553 and a PBM binding z-score [8] of 0.0162.

For CCTACTGGGACACGAAAGGTCATTGATTCAGTGA, the PBM binding z-score [1] was 4.97, the PBM binding z-score [2] was 4.63 and the PBM binding z-score [3] was 4.53. It also gave a PBM binding z-score [4] of 0.718, a PBM binding z-score [5] of 5.12 and a PBM binding z-score [6] of 3.77. For the same sequence, the PBM binding z-score [7] was 1.35 and the PBM binding z-score [8] was 2.67.
